# Measured values: PubChem BioAssay (NCATS)
# Results filed as inconclusive are left out. A call without a number means that no potency is given here. The source made the active and inactive calls. The call rests on the fitted dose curve; in most records, active means well fitted inhibition curve with a large enough effect; inconclusive means small, poorly fitted or top-dose-only effect; inactive means flat fitted curve, though single readings scatter.
# System: CP266
# Test: qHTS profiling for inhibitors of Plasmodium falciparum proliferation (AID 504749); further: nearly all actives have a fitted effect of over 60% in size
# Settings: P. falciparum in erythrocytes, SYBR Green DNA, 72 h; series mostly up to 28.7 µM
# Summary of the method: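 SYBR Green fluorescence (ex 485 nm, em 535 nm) reports parasite DNA after 72 h compound exposure of infected red cells at 0.3% parasitemia, 2.5% hematocrit; signal normalized to 0.29 uM artemisinin and vehicle wells.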
row,Compound,Potency
1,CC(Cc1cccc(C(F)(F)F)c1)NCCOC(=O)c1ccccc1 (stereo not drawn),inactive
2,CN(C)CC/C=C1\c2ccccc2Sc2ccc(Cl)cc21,inactive
3,CC(=O)c1ccc2c(c1)N(CCCN1CCC(CCO)CC1)c1ccccc1S2,inactive
4,O=C(CCCN1CCC(O)(c2ccc(Br)cc2)CC1)c1ccc(F)cc1,inactive
5,CC(C)N=C(N)/N=C(\N)Nc1ccc(Cl)cc1,inactive
6,O=C(Nc1ccc(Oc2ccc(Cl)cc2)c(Cl)c1)c1cc(I)cc(I)c1O,inactive
7,CCOC(=O)/C=C(C)/C=C/C=C(C)/C=C/c1c(C)cc(OC)c(C)c1C,inactive
8,CCN(CC)C(=O)/C(C#N)=C/c1cc(O)c(O)c([N+](=O)[O-])c1,inactive
